# The panel holds about 83,000 compounds, 20% with a hit somewhere; the sample as a whole holds those more often.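 Plates (96-well) were seeded with cells, treated with compound at one concentration, and incubated for 48 hours before percent growth was determined.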 Values without a mark were called inactive. Activity calls are given as the source filed them. The calls were made as follows: active = growth percent below 10; inactive = the rest.
# How the values were obtained:
# Experiment in all cases: NCI-60 one-dose screen, 48 h (100 = growth as untreated, 0 = no growth, -100 = all killed)
# Settings in all cases: 10 µM unless noted
# NCI-H23 lung = tested on: NCI-H23 lung
# NCI-H226 lung = tested on: NCI-H226 lung
# NCI-H322M lung = tested on: NCI-H322M lung
# HOP-62 NSCLC = tested on: HOP-62 NSCLC
# NCI-H460 lung = tested on: NCI-H460 lung
# HOP-92 NSCLC = tested on: HOP-92 NSCLC
# NCI-H522 lung = tested on: NCI-H522 lung
# A549/ATCC NSCLC = tested on: A549/ATCC NSCLC
# 786-0 renal = tested on: 786-0 renal
# COLO 205 colon = tested on: COLO 205 colon
# DU-145 prostate = tested on: DU-145 prostate
# K-562 leukemia = tested on: K-562 leukemia
# MALME-3M melanoma = tested on: MALME-3M melanoma
# MDA-MB-231 breast = tested on: MDA-MB-231 breast
# RXF 393 renal = tested on: RXF 393 renal
# SF-268 CNS = tested on: SF-268 CNS
# SF-295 CNS = tested on: SF-295 CNS
# SF-539 CNS = tested on: SF-539 CNS
# UACC-257 melanoma = tested on: UACC-257 melanoma
# M14 melanoma = tested on: M14 melanoma
Structure (SMILES),growth (NCI-H23 lung),growth (NCI-H226 lung),growth (NCI-H322M lung),growth (HOP-62 NSCLC),growth (NCI-H460 lung),growth (HOP-92 NSCLC),growth (NCI-H522 lung),growth (A549/ATCC NSCLC),growth (786-0 renal),growth (COLO 205 colon),growth (DU-145 prostate),growth (K-562 leukemia),growth (MALME-3M melanoma),growth (MDA-MB-231 breast),growth (RXF 393 renal),growth (SF-268 CNS),growth (SF-295 CNS),growth (SF-539 CNS),growth (UACC-257 melanoma),growth (M14 melanoma)
O=C(O)CC1CCN(c2ccc3nnc(Cl)n3n2)CC1,93.9%,98.7%,96.2%,93.3%,108%,96.2%,96%,103%,100%,107%,107%,105%,102%,112%,109%,100%,102%,102%,109%,94.6%
CC1=C(C)C(=O)C(Nc2cccc(C)c2)=C(Br)C1=O,85.1%,92.2%,98.4%,90.7%,103%,-35.5% (active),94.6%,101%,107%,126%,104%,2.13% (active),117%,67.8%,106%,100%,100%,98.2%,84.8%,104%
CS(=O)(=O)c1ccc(/C(=N/N=C(N)N)c2ccc(Cl)cc2)cc1,95.4%,95.5%,94.9%,85.1%,99.1%,57.2%,77.4%,99.2%,88.5%,91.5%,101%,40.7%,81.6%,96.1%,82.6%,80.7%,95.4%,91.8%,90.2%,72.8%
CCc1nnc(NC(=O)c2cc(-c3ccc(Cl)cc3Cl)oc2C)s1,85.7%,85.6%,85.4%,96%,53.9%,92%,79.4%,77.1%,95.9%,105%,93.5%,86%,88.3%,91.5%,109%,89.3%,94.2%,92.4%,103%,93.3%
O=S1SC(c2ccccc2)=NN1c1cc(F)cc(F)c1 (stereo not given),22.9%,45.4%,67.9%,48.6%,19.6%,-25.2% (active),34.6%,26%,34.9%,107%,57.2%,22.5%,75.5%,69.4%,52.2%,54.3%,52.1%,60.6%,69.3%,20.6%
O=C(N/N=C\c1ccc(F)cc1)c1ccc2nc(-c3ccc(Br)cc3)[nH]c2c1,0.752% (active),32.9%,68.1%,25.1%,-64.4% (active),53.3%,81%,-3.93% (active),-32% (active),19.2%,-22.1% (active),19.9%,-49.9% (active),60.6%,-12.3% (active),44.8%,39.4%,10.9%,74.5%,18.8%
CCS(=O)(=O)Nc1ccc(C(=O)CC2(O)C(=O)Nc3ccccc32)cc1 (stereo not given),92.5%,91.5%,98.4%,94.6%,105%,38.2%,105%,107%,108%,93.8%,109%,93.5%,90.1%,99.6%,115%,97.3%,102%,96.1%,103%,105%
O=C(/C=C/c1ccccc1)c1cccc(O)c1,104%,93.4%,93.4%,105%,101%,96.1%,95.1%,92.7%,94.6%,110%,105%,71.6%,104%,105%,92.4%,104%,98.3%,103%,101%,95.1%
O=C(/C=C/C=C/c1csc(Br)n1)NO,103%,103%,99.4%,112%,92.2%,129%,79.1%,93.5%,101%,110%,94.3%,73%,85.2%,106%,95.2%,102%,107%,83.2%,79.8%,94.6%
CC1=C(SCC(=O)OCCCCCC(C)C)C(=O)c2ccccc2C1=O,89%,93.8%,100%,106%,102%,85%,68.4%,105%,99.9%,125%,109%,81.1%,116%,83.5%,94.2%,96.4%,101%,88.8%,104%,96.8%
COc1cc2c3c(cc4c5c(ccc4c3c1OC)OCO5)N(CCN(C)C)C2=O,-17.8% (active),-58.8% (active),0.11% (active),6.73% (active),-20.5% (active),-9.11% (active),-6.46% (active),0.384% (active),-16.2% (active),-10.7% (active),0.415% (active),1.42% (active),-79.8% (active),-1.13% (active),-88.5% (active),5.2% (active),-16.8% (active),-58.4% (active),-32.9% (active),-54.5% (active)
COc1ccc(/C(=N\NC(N)=S)c2ccc(Cl)cc2)cc1OC,27.4%,51.6%,53.6%,27.5%,12%,48.6%,-10% (active),42.4%,42.1%,0.963% (active),37.5%,19%,30.8%,16.8%,25.1%,45%,13.4%,14.2%,42.9%,-4.37% (active)
O=C(Nc1ccc(Cl)c(C(F)(F)F)c1)Nc1ccc2c(ccn2C(=O)c2cccc(F)c2)c1,10.3%,36.5%,73.1%,54.5%,13.2%,5.69% (active),5.03% (active),30.6%,42.4%,25.3%,24.5%,11.4%,56%,87%,28.7%,55.4%,5.17% (active),66.7%,60.6%,56.2%
C#CCN(C)CCCOc1ccc(NC(=O)CCCCCCC(=O)NO)cc1Cl,28.1%,63.1%,26.5%,30.1%,25.8%,-14% (active),12.8%,20.5%,39.3%,-26.1% (active),26.3%,18.5%,21.1%,16.3%,-44.3% (active),39.3%,7.83% (active),20.3%,25.6%,23%

# — PubChem BioAssay (NCI)
